Experimental data reported in PubChem BioAssay (NCATS).
Several values for one entry are separate records, joined by “and”; a condition that tells them apart may be missing. Equal values may be shown once. Results filed as inconclusive are left out. Activity calls are given as the source filed them. Unless noted, the call rests on the fitted dose curve; in most records, active means well fitted curve in either direction with a large enough effect (not every such curve was filed as active); inconclusive means small, poorly fitted or top-dose-only effect, or another doubt; inactive means flat fitted curve, though single readings scatter.

What was measured:
[1] = AP1 Signaling Pathway (AID 357); conditions: ME-180 AP-1-bla reporter, EGF-induced, beta-lactamase ratio, 5 h;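 further: ME-180 reporter cells stimulated with EGF at its EC50 level; on the % scale 0 is the no-effect control and ±100 the full control effect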
In short: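 AP-1-bla ME-180 cells, Opti-MEM + 0.5% dialyzed FBS, plated overnight 37 °C. Cpd titration + EC50 EGF, 5 h 37 °C. CCF4 2.5 h RT; ex 405, em 460/530 ratio → %activity, AC50.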

[2] = target: Cytochrome P450 1A2 (Homo sapiens) (UniProt P05177); assay: p450-cyp1a2 (AID 410; calls by dose curve; further: potency means the concentration at half of the fitted maximal effect;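 on activity change, negative = inhibition: -100% = full effect of reference inhibitor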); conditions: recombinant CYP1A2, luciferin-ME demethylation, luminescence; series mostly up to 57 µM
Sequence of Cytochrome P450 1A2 (Homo sapiens) (P05177 whole entry, looked up): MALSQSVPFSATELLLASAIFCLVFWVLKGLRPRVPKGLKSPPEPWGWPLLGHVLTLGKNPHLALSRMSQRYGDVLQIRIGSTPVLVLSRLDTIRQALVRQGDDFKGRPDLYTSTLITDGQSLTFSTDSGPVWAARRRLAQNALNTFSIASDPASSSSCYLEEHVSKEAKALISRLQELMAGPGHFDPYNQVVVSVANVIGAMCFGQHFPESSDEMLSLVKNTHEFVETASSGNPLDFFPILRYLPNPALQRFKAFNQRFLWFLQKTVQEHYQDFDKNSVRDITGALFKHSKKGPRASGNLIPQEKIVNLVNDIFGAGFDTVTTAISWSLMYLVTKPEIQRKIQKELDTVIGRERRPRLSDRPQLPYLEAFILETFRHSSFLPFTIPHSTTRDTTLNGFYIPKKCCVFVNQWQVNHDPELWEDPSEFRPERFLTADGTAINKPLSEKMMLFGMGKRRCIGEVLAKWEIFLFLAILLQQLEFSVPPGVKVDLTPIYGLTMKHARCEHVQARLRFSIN
In short: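 Human CYP1A2 (20nM) demethylated Luciferin-ME at its Km (100uM) in 100mM KPO4. After 10 min compound preincubation, NADPH regeneration ran the reaction 60 min at room temperature. Luciferin was read by luminescence, normalized to 57 uM furafylline.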

[3] = NFAT Signaling Pathway (AID 444); conditions: Jurkat NFAT-bla M1, carbachol, beta-lactamase ratio, 5 h;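 further: carbachol stimulus at about its EC50 of 1 µM final; on the % scale 0 is the no-effect control and ±100 the full control effect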
In short: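 Jurkat cells with NFAT-driven β-lactamase reporter and co-expressed M1 receptor, stimulated with carbachol (final 1 uM, ~EC50), compound titration, 5 h at 37 °C. CCF4 loaded 1 h at RT; 460/530 nm ratio gave %activity and AC50.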

[4] = target: Glucocorticoid receptor (Homo sapiens) (UniProt P04150); assay: GR-GFP Redistribution (AID 450;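 active means compounds whose dose series gives a full or clear partial fitted curve of increased nuclear translocation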; further: potency means the concentration at half of the fitted maximal effect); conditions: U2OS GR-GFP nuclear translocation, laser cytometry, 2 h
Sequence of Glucocorticoid receptor (Homo sapiens) (P04150 whole entry, looked up, the tested form may be a part): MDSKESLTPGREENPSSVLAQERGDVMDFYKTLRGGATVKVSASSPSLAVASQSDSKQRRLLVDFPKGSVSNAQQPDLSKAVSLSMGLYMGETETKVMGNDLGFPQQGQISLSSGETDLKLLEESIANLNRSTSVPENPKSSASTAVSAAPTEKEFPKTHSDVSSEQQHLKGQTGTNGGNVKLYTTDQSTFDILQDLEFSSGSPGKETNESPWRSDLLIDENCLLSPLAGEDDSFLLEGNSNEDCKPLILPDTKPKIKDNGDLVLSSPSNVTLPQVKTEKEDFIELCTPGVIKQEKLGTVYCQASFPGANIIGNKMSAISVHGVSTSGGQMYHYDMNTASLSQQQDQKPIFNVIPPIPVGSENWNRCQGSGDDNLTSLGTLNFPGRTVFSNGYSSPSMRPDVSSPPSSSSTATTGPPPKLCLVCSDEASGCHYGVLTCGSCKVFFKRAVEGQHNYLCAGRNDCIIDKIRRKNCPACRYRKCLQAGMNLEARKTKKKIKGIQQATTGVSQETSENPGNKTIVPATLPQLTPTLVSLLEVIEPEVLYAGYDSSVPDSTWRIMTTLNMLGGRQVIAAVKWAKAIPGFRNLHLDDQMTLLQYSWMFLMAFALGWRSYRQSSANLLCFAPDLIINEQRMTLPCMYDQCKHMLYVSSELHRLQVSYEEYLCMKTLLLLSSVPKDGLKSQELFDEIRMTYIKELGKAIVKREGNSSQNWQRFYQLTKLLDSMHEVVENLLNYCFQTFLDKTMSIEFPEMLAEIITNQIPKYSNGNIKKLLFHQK

[5] = target: Glucocorticoid receptor (Homo sapiens) (UniProt P04150); assay: GR-EFC Redistribution (AID 451; calls by dose curve; further: potency means the concentration at half of the fitted maximal effect); conditions: CHO-K1 GR-EFC translocation, beta-gal luminescence, 2 h
In short: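 CHO-K1 cells expressing nuclear EA and GR-ED fragments of b-gal; compounds titrated up to 46 uM final, 2 h at 37 C. GR nuclear translocation read as complemented b-gal luminescence after 1 h RT detection.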

[6] = target: Mitogen-activated protein kinase 10 (Mus musculus) (UniProt Q61831); assay: JNK3 AlphaScreen Assay (AID 530); conditions: JNK3 lysate, c-Jun phosphorylation; series mostly up to 57.1 µM;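 further: kinase came from lysate of stimulated human HepG2 cells; signal reports phosphorylation of biotinylated GST-cJun 1-79 at Ser73 with 10 µM ATP; on the % scale 0 is the no-effect control and ±100 the full control effect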
In short: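 qHTS format: compounds tested as titrations against IL-1beta/TNF-alpha-activated HepG2 lysate JNK3 with biotin-GST-cJun substrate and 10 uM ATP at room temperature. Loss of anti-phospho-cJun AlphaScreen signal indicates inhibition.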

[7] = target: 3',5'-cyclic-AMP phosphodiesterase 4B (Homo sapiens) (UniProt Q07343); assay: qHTS Assay for Inhibitors of PDE-IV (AID 607; active means well fitted activation curve with a large enough effect in the main read-out, with a control signal flat, not every such curve was filed as active; further: % of control where 0% means no effect); conditions: HEK293 ACTOne CNG channel cells, membrane potential fluorescence; series mostly up to 22.9 µM
Sequence of 3',5'-cyclic-AMP phosphodiesterase 4B (Homo sapiens) (Q07343 whole entry, looked up): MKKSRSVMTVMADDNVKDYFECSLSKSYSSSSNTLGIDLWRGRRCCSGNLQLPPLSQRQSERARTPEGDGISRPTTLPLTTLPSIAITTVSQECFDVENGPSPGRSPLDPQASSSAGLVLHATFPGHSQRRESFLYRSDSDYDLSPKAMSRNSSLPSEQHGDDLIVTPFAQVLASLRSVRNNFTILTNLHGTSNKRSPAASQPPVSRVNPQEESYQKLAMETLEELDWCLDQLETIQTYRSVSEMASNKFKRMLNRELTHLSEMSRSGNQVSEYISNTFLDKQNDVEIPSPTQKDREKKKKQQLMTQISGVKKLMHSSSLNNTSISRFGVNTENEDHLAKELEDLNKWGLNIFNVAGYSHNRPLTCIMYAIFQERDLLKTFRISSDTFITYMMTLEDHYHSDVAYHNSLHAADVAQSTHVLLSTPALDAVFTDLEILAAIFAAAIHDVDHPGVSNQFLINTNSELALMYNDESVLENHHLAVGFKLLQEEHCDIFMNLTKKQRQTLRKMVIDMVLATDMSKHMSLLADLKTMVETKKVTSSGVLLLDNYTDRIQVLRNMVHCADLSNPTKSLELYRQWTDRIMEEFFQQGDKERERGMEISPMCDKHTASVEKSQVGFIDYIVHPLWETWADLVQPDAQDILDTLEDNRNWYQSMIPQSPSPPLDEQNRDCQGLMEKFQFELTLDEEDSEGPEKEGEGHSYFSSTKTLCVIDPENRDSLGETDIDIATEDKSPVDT
In short: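 ACTOne HEK293 cells carry a modified cAMP-gated CNG channel and express endogenous PDE4; plated 1000 cells/well, compounds up to 22.9 uM final. Membrane-potential dye fluorescence (ex 535/em 590) was read; parental cells received 10 uM forskolin + 100 uM RO 20-1724.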

[8] = qHTS Assay for Lipid Storage Modulators (AID 1519; calls by dose curve); conditions: Drosophila S3 cells, BODIPY lipid droplet/cell ratio, laser cytometry, cells loaded with oleic acid; for activity change, negative = inhibition: at 25.7 µM (top of the series)
In short: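 Cells seeded at 5,000 per well were treated with compounds over a concentration series and loaded with oleic acid (400 uM, as added). Lipid droplet fluorescence (488 nm excitation, 500-530 nm channel) was read by laser-scanning cytometry and normalized to 20 uM Triacsin C.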

[9] = target: Ubiquitin carboxyl-terminal hydrolase 1 (Homo sapiens) (UniProt O94782); assay: Inhibitors of USP1/UAF1: Pilot qHTS (AID 504865; active means well fitted curve in the direction sought with a large enough effect; an effect the other way counts as inactive or inconclusive;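 further: rhodamine fluorescence freed from ubiquitin-rhodamine substrate followed over time; top concentration of the series differs between compounds; on the % scale 0 is the no-effect control and ±100 the full control effect; nearly all actives have a fitted effect of over 35% in size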); conditions: purified USP1/UAF1, Ub-rhodamine cleavage fluorescence; series mostly up to 54.9 µM
Sequence of Ubiquitin carboxyl-terminal hydrolase 1 (Homo sapiens) (O94782 whole entry, looked up): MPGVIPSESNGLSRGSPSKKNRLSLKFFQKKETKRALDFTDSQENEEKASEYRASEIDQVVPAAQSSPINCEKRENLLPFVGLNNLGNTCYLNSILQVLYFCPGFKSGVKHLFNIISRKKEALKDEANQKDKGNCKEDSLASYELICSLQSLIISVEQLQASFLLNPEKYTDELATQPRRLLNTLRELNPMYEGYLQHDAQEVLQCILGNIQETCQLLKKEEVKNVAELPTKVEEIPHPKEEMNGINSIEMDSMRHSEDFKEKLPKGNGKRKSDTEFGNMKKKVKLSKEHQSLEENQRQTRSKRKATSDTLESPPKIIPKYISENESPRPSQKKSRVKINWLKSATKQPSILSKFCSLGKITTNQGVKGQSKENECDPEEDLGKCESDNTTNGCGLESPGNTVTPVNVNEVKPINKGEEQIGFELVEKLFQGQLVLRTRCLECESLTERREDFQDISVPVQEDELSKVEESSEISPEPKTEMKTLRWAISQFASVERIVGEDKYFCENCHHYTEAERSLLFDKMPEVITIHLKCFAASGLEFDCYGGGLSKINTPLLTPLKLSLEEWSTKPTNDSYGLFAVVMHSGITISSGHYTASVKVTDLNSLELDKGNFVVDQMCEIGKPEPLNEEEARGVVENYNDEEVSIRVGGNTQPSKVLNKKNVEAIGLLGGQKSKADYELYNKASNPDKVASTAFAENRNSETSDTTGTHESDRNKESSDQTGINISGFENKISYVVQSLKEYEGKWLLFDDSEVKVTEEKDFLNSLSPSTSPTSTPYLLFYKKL
In short: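 USP1/UAF1 complex at 1 nM preincubated 15 min at room temperature with compound, then Ub-Rho substrate added at 150 nM final. Fluorescence (480/540 nm) read kinetically in 50 mM HEPES pH 7.8, 0.5 mM EDTA, 1 mM TCEP, 0.1 mg/ml BSA, 0.01% Tween-20.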

[10] = Stat Signaling Pathway (AID 446); conditions: ME-180 SIE beta-lactamase reporter, IL-6 stimulated, 5 h;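 further: ME-180 cervical cancer cells given 40 pM IL-6 alongside compound; SIE-controlled beta-lactamase reporter measured as 460/530 nm FRET emission ratio; on the % scale 0 is the no-effect control and ±100 the full control effect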
In short: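 ME-180 SIE-bla cells; overnight plating; cpd + IL-6 40 pM, 5 h, 37 C; LiveBLAzer 2.5 h RT; 460/530 nm emission ratio. Normalized to 300 pM IL-6 and 125 nM JAK inhibitor controls.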

[11] = target: ATP-dependent 6-phosphofructokinase (Trypanosoma brucei brucei) (UniProt O15648); assay: qHTS Assay to Find Inhibitors of T. brucei phosphofructokinase: hit validation (AID 492961; active means well fitted curve in the direction sought with a large enough effect; an effect the other way counts as inactive or inconclusive); conditions: T. brucei PFK, ADP-Glo luminescence; series mostly up to 24.3 µM
Sequence of ATP-dependent 6-phosphofructokinase (Trypanosoma brucei brucei) (O15648 whole entry, looked up): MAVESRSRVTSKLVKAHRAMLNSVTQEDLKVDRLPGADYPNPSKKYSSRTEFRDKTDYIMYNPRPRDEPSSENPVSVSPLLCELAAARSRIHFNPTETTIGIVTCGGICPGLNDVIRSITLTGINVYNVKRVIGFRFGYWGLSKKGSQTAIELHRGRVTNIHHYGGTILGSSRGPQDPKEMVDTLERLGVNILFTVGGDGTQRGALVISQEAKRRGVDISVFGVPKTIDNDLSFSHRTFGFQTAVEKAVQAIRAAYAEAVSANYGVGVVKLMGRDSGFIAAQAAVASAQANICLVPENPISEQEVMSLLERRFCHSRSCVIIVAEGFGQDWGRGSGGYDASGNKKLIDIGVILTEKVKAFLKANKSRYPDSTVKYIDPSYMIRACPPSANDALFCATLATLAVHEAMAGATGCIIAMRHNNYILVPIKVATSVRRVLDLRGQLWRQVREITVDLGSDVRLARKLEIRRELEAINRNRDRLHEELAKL
In short: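 Inhibition of parasite PFK is measured as reduced ADP formation, quantified via luciferase after ATP depletion. Assay used 0.1 mM ATP, 0.5 mM F6P, 1.25 nM enzyme, 45 min incubation.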

[12] = qHTS profiling for inhibitors of Plasmodium falciparum proliferation (AID 504749; active means well fitted curve in the direction sought with a large enough effect; an effect the other way counts as inactive or inconclusive;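 further: 0% = DMSO vehicle and full inhibition = artemisinin control; nearly all actives have a fitted effect of over 60% in size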); conditions: P. falciparum in erythrocytes, SYBR Green DNA, 72 h, at 28.7 µM (top of the series)
In short: (§1)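 Readout was DNA-dye fluorescence from lysed cultures, ex 485/em 535 nm. Parasitized red cells had grown 72 h with compound; data scaled between 0.29 uM artemisinin and DMSO wells and corrected using vehicle-only plates.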

[13] = test system: AS120; assay: as above; conditions: P. falciparum in erythrocytes, SYBR Green DNA, 72 h; series mostly up to 28.7 µM
In short: as §1

[14] = test system: CP238; assay: as above; conditions: P. falciparum in erythrocytes, SYBR Green DNA, 72 h; series mostly up to 12.8 µM
In short: as §1

[15] = test system: CP250; assay: as above; conditions: P. falciparum in erythrocytes, SYBR Green DNA, 72 h; series mostly up to 12.8 µM
In short: as §1

[16] = test system: CP265; assay: as above; conditions: P. falciparum in erythrocytes, SYBR Green DNA, 72 h; series mostly up to 12.8 µM
In short: as §1

[17] = test system: FAB9; assay: as above; conditions: P. falciparum in erythrocytes, SYBR Green DNA, 72 h; series mostly up to 12.8 µM
In short: as §1

[18] = test system: JCK; assay: as above; conditions: P. falciparum in erythrocytes, SYBR Green DNA, 72 h; series mostly up to 12.8 µM
In short: as §1

[19] = test system: PC49; assay: as above; conditions: P. falciparum in erythrocytes, SYBR Green DNA, 72 h; series mostly up to 12.8 µM
In short: as §1

[20] = measured here: cell count channel max response
[21] = measured here: lipid channel max response

CN1Cc2c(N)cccc2[C@H](c2ccccc2)C1
active: Potency [2] 31.6 µM and 6.31 µM
-0.662%: max response [8, 20]
0.613%: max response [8, 21]
inactive: activity change, negative = inhibition ([1]; at 17.2 µM (top of the series)) -6.53% | activity change, negative = inhibition ([1]; at 38 µM (top of the series)) -7.55% | activity change, negative = inhibition ([3]; at 17.2 µM (top of the series)) -6.69% | activity change, negative = inhibition ([3]; at 38 µM (top of the series)) -5.66% | Potency [4] > 46 µM and > 20.6 µM | Potency [5] > 46 µM and > 20.6 µM | Potency [6] | Potency [7] | activity change, negative = inhibition [8] 1.09% | Potency [9]

CC(C)(C)NC[C@H](O)c1cc(O)cc(O)c1
8%: max response [8, 20]
4.68%: max response [8, 21]
inactive: activity change, negative = inhibition ([1]; at 17.2 µM (top of the series)) -14.7% | activity change, negative = inhibition ([1]; at 38 µM (top of the series)) -8.4% | Potency [2] | activity change, negative = inhibition ([3]; at 17.2 µM (top of the series)) -10.3% | activity change, negative = inhibition ([3]; at 38 µM (top of the series)) 0.832% | activity, negative = inhibition ([10]; at 17.2 µM (top of the series)) -0.828% | activity, negative = inhibition ([10]; at 38 µM (top of the series)) 3.91% | Potency [6] | Potency [7] | activity change, negative = inhibition [8] -2.66% | outcome [11] | activity, negative = inhibition ([12]; parasite line A) -9.2% | activity, negative = inhibition ([12]; parasite line B) -17.1% | Potency [13] | Potency [14] | Potency [15] | Potency [16] | Potency [17] | Potency [18] | Potency [19]

N[C@H](C(=O)N[C@@H]1C(=O)N2C(C(=O)O)=C(Cl)CS[C@@H]12)c1ccccc1
-2.76% and 11.1%: max response [8, 20]
inactive: activity change, negative = inhibition ([1]; at 17.2 µM (top of the series)) 6.26% and -9.38% | activity change, negative = inhibition ([1]; at 38 µM (top of the series)) -4.53% | Potency [2] | activity change, negative = inhibition ([3]; at 17.2 µM (top of the series)) -10.5% and 0.734% | activity change, negative = inhibition ([3]; at 38 µM (top of the series)) 5.52% | activity, negative = inhibition ([10]; at 17.2 µM (top of the series)) -10.4% and 2.37% | activity, negative = inhibition ([10]; at 38 µM (top of the series)) 22.7% | Potency [4] > 46 µM and > 20.6 µM | Potency [5] > 46 µM and > 20.6 µM | Potency [6] | Potency [7] | activity change, negative = inhibition [8] -0.721% and -1.78%
-3.03% and 9.1%: max response [8, 21]

C[C@@]12CCC(=O)C=C1CC[C@@H]1[C@@H]2[C@H](O)C[C@]2(C)[C@@H]1CC[C@]2(O)C(=O)CO
-11.2%: max response [8, 20]
inactive: activity change, negative = inhibition ([1]; at 17.2 µM (top of the series)) 1.82% | activity change, negative = inhibition ([1]; at 38 µM (top of the series)) 1.86% | Potency [2] | activity change, negative = inhibition ([3]; at 17.2 µM (top of the series)) -9.51% | activity change, negative = inhibition ([3]; at 38 µM (top of the series)) -0.823% | Potency [6] | Potency [7] | activity change, negative = inhibition [8] -5.23% | Potency [9]
-16.6%: max response [8, 21]
